Assay results: PubChem BioAssay (NCI)
About 79,000 compounds went through this panel and 15% of them were active in at least one assay; those are over-represented in the sample as a whole. Values without a mark were called inactive. Active and inactive are the calls of the source. Cut-off read from the data, not from the text of the source: active = growth inhibition above about 70%; inactive = the rest.

What was measured:
[1] = NCI Yeast Anticancer Drug Screen. Data for the mec2-1 strain (AID 157); settings: S. cerevisiae mec2-1 strain, stronger effect = higher value
How it was run: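 mec2-1 yeast strain, carrying an alteration in DNA damage repair or cell cycle control, was exposed to compounds; growth inhibition was measured relative to vehicle-treated controls.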

[2] = NCI Yeast Anticancer Drug Screen. Data for the rad14 strain (AID 159);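 note: 0% = growth of vehicle-treated control cultures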; settings: S. cerevisiae rad14 strain growth inhibition, stronger effect = higher value
How it was run: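 Screen for anticancer potential: a yeast strain altered in DNA damage repair is grown with compound, and reduced growth is quantified against vehicle controls.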

[3] = NCI Yeast Anticancer Drug Screen. Data for the sgs1 mgt1 strain (AID 161);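 note: 0% = growth of cultures given vehicle only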; settings: S. cerevisiae sgs1 mgt1 strain, stronger effect = higher value
How it was run: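 Percent growth inhibition was derived by comparing compound-exposed mutant yeast with vehicle-exposed cultures. The strain carries alterations in DNA damage repair.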

[4] = NCI Yeast Anticancer Drug Screen. Data for the CLN2oe strain (AID 163);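 note: 0% = growth of vehicle-only control cultures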; settings: S. cerevisiae CLN2oe strain, stronger effect = higher value
How it was run: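 Yeast cells carrying a defined cell-cycle control alteration were exposed to test compounds. Growth inhibition was scored against vehicle-treated control cultures.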

[5] = NCI Yeast Anticancer Drug Screen. Data for the cln2 rad14 strain (AID 165);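 note: 0% = growth equal to vehicle treated cultures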; settings: S. cerevisiae cln2 rad14 strain, stronger effect = higher value
How it was run: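 Yeast carrying cln2 and rad14 alterations (cell cycle control and DNA damage repair) were exposed to compounds. Growth inhibition was measured against vehicle-treated controls.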

[6] = NCI Yeast Anticancer Drug Screen. Data for the bub3 strain (AID 167); settings: S. cerevisiae bub3 mutant strain, stronger effect = higher value
How it was run: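 Screening used yeast with an engineered genetic alteration affecting cell cycle control. Compound-exposed cultures were compared with vehicle cultures, and reduced growth was taken as inhibition.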

[7] = NCI Yeast Anticancer Drug Screen. Data for the wt2 strain (AID 169);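 note: 0% = growth of vehicle-treated yeast cultures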; settings: S. cerevisiae wt2 strain growth inhibition, stronger effect = higher value
How it was run: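 Yeast cells were exposed to test compounds, and growth inhibition was measured relative to vehicle-treated controls.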

[8] = NCI Yeast Anticancer Drug Screen. Data for the mlh1 strain (AID 171);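 note: 0% = growth of vehicle-treated control cultures of the same strain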; settings: S. cerevisiae mlh1 strain growth inhibition, stronger effect = higher value
How it was run: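 Yeast carrying a defined genetic alteration in DNA damage repair or cell cycle control were exposed to test compounds. Growth inhibition was measured relative to vehicle-treated controls.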

[9] = NCI Yeast Anticancer Drug Screen. Data for the sgs1 strain (AID 173);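 note: 0% = growth of vehicle-only control cultures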; settings: S. cerevisiae sgs1 mutant, stronger effect = higher value
How it was run: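 Yeast mutant strains carrying defined defects in DNA damage repair or cell cycle control were exposed to test compounds. Growth inhibition was scored against vehicle-treated controls.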

[10] = NCI Yeast Anticancer Drug Screen. Data for the mlh1 rad18 strain (AID 175); settings: S. cerevisiae mlh1 rad18 strain growth inhibition, stronger effect = higher value
How it was run: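 Growth inhibition of the yeast strain was measured after compound exposure and expressed relative to vehicle-treated controls. The strain carries defined defects in DNA damage repair.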

[11] = NCI Yeast Anticancer Drug Screen. Data for the rad18 strain (AID 177); settings: S. cerevisiae rad18 mutant growth inhibition, stronger effect = higher value
How it was run: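 Yeast carrying a defined DNA damage repair alteration were exposed to compounds. Growth inhibition was expressed relative to vehicle-treated controls.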

[12] = NCI Yeast Anticancer Drug Screen. Data for the rad52 strain (AID 147);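 note: 0% = growth of vehicle-treated control cultures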; settings: S. cerevisiae rad52 mutant growth inhibition, stronger effect = higher value
How it was run: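 Yeast strain carrying a DNA damage repair alteration was exposed to test compounds. Growth inhibition was measured relative to vehicle-treated controls.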

[13] = NCI Yeast Anticancer Drug Screen. Data for the wt1 strain (AID 149);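 note: 0% = growth of vehicle-treated wt1 cultures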; settings: S. cerevisiae wt1 strain (SPY 50644) growth inhibition, stronger effect = higher value
How it was run: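 Using yeast strain wt1, compound-induced growth inhibition was determined against vehicle-treated cultures.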

[14] = NCI Yeast Anticancer Drug Screen. Data for the rad50EPP+ strain (AID 151);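 note: 0% = growth of vehicle-treated control cultures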; settings: S. cerevisiae rad50 mutant strain, stronger effect = higher value
How it was run: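 Yeast strain carrying rad50 alteration (rad50EPP+) exposed to compounds; growth inhibition measured relative to vehicle-treated controls.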

[15] = NCI Yeast Anticancer Drug Screen. Data for the mgt1 strain (AID 153); settings: S. cerevisiae mgt1 mutant growth inhibition, stronger effect = higher value
How it was run: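 Yeast mgt1 strain (DNA repair/cell-cycle alteration panel) exposed to compounds; growth inhibition measured relative to vehicle-treated controls.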

[16] = NCI Yeast Anticancer Drug Screen. Data for the rad50 strain (AID 155);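 note: 0% = growth of vehicle-only cultures of the same strain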; settings: S. cerevisiae rad50 strain growth inhibition, stronger effect = higher value
How it was run: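 Relative growth inhibition (compound vs vehicle) was measured in yeast with a defined repair-gene alteration.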

[17] = at 5.0 µM (retest, dose inferred, filed as 0.5)
[18] = at 50.0 µM (retest, dose inferred, filed as 5.0)

## O=C(O)c1cccc2cccc(-c3c4ccc(=O)cc-4oc4cc(O)ccc34)c12
[1]; [17]
  growth inhibition: 53%
[1]; at 11.0 µM
  growth inhibition: 85% (active)
[1]; at 33.0 µM
  growth inhibition: 85% (active)
[1]; [18]
  growth inhibition: 94% (active)
[1]; at 50.0 µM
  growth inhibition: 91.5% (active)
[1]; at 100.0 µM
  growth inhibition: 93% (active)
[2]; at 1.2 µM
  growth inhibition: 10%
[2]; at 3.7 µM
  growth inhibition: 13%
[2]; at 11.0 µM
  growth inhibition: 55%
[2]; at 33.0 µM
  growth inhibition: 74% (active)
[2]; at 100.0 µM
  growth inhibition: 93% (active)
[3]; [17]
  growth inhibition: 1%
[3]; [18]
  growth inhibition: 95% (active)
[4]; at 1.2 µM
  growth inhibition: 16%
[4]; at 3.7 µM
  growth inhibition: 9%
[4]; at 11.0 µM
  growth inhibition: 70% (active)
[4]; at 33.0 µM
  growth inhibition: 81% (active)
[4]; at 100.0 µM
  growth inhibition: 90% (active)
[5]; [17]
  growth inhibition: 61%
[5]; [18]
  growth inhibition: 95% (active)
[6]; at 1.2 µM
  growth inhibition: 34%
[6]; at 3.7 µM
  growth inhibition: 69%
[6]; [17]
  growth inhibition: 72% (active)
[6]; at 11.0 µM
  growth inhibition: 91% (active)
[6]; at 33.0 µM
  growth inhibition: 93% (active)
[6]; [18]
  growth inhibition: 94% (active)
[6]; at 100.0 µM
  growth inhibition: 92% (active)
[7]; at 1.2 µM
  growth inhibition: 17%
[7]; at 3.7 µM
  growth inhibition: 26%
[7]; at 11.0 µM
  growth inhibition: 48%
[7]; at 33.0 µM
  growth inhibition: 85% (active)
[7]; at 100.0 µM
  growth inhibition: 96% (active)
[8]; at 1.2 µM
  growth inhibition: 7%
[8]; at 3.7 µM
  growth inhibition: 18%
[8]; at 11.0 µM
  growth inhibition: 63%
[8]; at 33.0 µM
  growth inhibition: 87% (active)
[8]; at 100.0 µM
  growth inhibition: 91% (active)
[9]; at 1.2 µM
  growth inhibition: 34%
[9]; at 3.7 µM
  growth inhibition: 31%
[9]; at 11.0 µM
  growth inhibition: 74% (active)
[9]; at 33.0 µM
  growth inhibition: 85% (active)
[9]; at 100.0 µM
  growth inhibition: 95% (active)
[10]; [17]
  growth inhibition: 27%
[10]; [18]
  growth inhibition: 98% (active)
[10]; at 50.0 µM
  growth inhibition: 90% (active)
[11]; at 1.2 µM
  growth inhibition: 18%
[11]; at 3.7 µM
  growth inhibition: 23%
[11]; at 11.0 µM
  growth inhibition: 71% (active)
[11]; at 33.0 µM
  growth inhibition: 79% (active)
[11]; at 100.0 µM
  growth inhibition: 94% (active)

## Cc1cc(C)c(N2C(=O)CC(Sc3ccccc3N)C2=O)c(C)c1 (stereo not given)
[12]; at 1.2 µM
  growth inhibition: -27%
[12]; at 3.7 µM
  growth inhibition: -20%
[12]; at 11.0 µM
  growth inhibition: -31%
[12]; at 33.0 µM
  growth inhibition: -14%
[12]; at 100.0 µM
  growth inhibition: -22%
[13]; at 1.2 µM
  growth inhibition: -53%
[13]; at 3.7 µM
  growth inhibition: -52%
[13]; at 11.0 µM
  growth inhibition: -58%
[13]; at 33.0 µM
  growth inhibition: -62%
[13]; at 100.0 µM
  growth inhibition: -45%
[14]; at 1.2 µM
  growth inhibition: -15%
[14]; at 3.7 µM
  growth inhibition: -13%
[14]; at 11.0 µM
  growth inhibition: -16%
[14]; at 33.0 µM
  growth inhibition: -11%
[14]; at 100.0 µM
  growth inhibition: 1%
[15]; at 1.2 µM
  growth inhibition: -57%
[15]; at 3.7 µM
  growth inhibition: -57%
[15]; at 11.0 µM
  growth inhibition: -57%
[15]; at 33.0 µM
  growth inhibition: -38%
[15]; at 100.0 µM
  growth inhibition: -21%
[16]; at 1.2 µM
  growth inhibition: -34%
[16]; at 3.7 µM
  growth inhibition: -30%
[16]; [17]
  growth inhibition: 37%
[16]; at 11.0 µM
  growth inhibition: -33%
[16]; at 33.0 µM
  growth inhibition: -42%
[16]; [18]
  growth inhibition: 41%
[16]; at 50.0 µM
  growth inhibition: 30.1%
[16]; at 100.0 µM
  growth inhibition: -27%
[1]; at 1.2 µM
  growth inhibition: -42%
[1]; at 3.7 µM
  growth inhibition: -44%
[1]; [17]
  growth inhibition: 45%
[1]; at 11.0 µM
  growth inhibition: -45%
[1]; at 33.0 µM
  growth inhibition: -36%
[1]; [18]
  growth inhibition: 48%
[1]; at 50.0 µM
  growth inhibition: 48.5%
[1]; at 100.0 µM
  growth inhibition: -24%
[2]; at 1.2 µM
  growth inhibition: -59%
[2]; at 3.7 µM
  growth inhibition: -53%
[2]; at 11.0 µM
  growth inhibition: -53%
[2]; at 33.0 µM
  growth inhibition: -56%
[2]; at 100.0 µM
  growth inhibition: -45%
[3]; [17]
  growth inhibition: 0%
[3]; [18]
  growth inhibition: 91% (active)
[3]; at 50.0 µM
  growth inhibition: 42.9%
[4]; at 1.2 µM
  growth inhibition: -16%
[4]; at 3.7 µM
  growth inhibition: -11%
[4]; at 11.0 µM
  growth inhibition: -2%
[4]; at 33.0 µM
  growth inhibition: 14%
[4]; at 100.0 µM
  growth inhibition: -2%
[6]; at 1.2 µM
  growth inhibition: -48%
[6]; at 3.7 µM
  growth inhibition: -43%
[6]; [17]
  growth inhibition: -26%
[6]; at 11.0 µM
  growth inhibition: -51%
[6]; at 33.0 µM
  growth inhibition: -48%
[6]; [18]
  growth inhibition: 91% (active)
[6]; at 50.0 µM
  growth inhibition: 51.6%
[6]; at 100.0 µM
  growth inhibition: -51%
[7]; at 1.2 µM
  growth inhibition: -14%
[7]; at 3.7 µM
  growth inhibition: -19%
[7]; at 11.0 µM
  growth inhibition: -1%
[7]; at 33.0 µM
  growth inhibition: -8%
[7]; at 100.0 µM
  growth inhibition: 19%
[8]; at 1.2 µM
  growth inhibition: -33%
[8]; at 3.7 µM
  growth inhibition: -27%
[8]; at 11.0 µM
  growth inhibition: -27%
[8]; at 33.0 µM
  growth inhibition: -23%
[8]; at 100.0 µM
  growth inhibition: 1%
[9]; at 1.2 µM
  growth inhibition: -37%
[9]; at 3.7 µM
  growth inhibition: -41%
[9]; at 11.0 µM
  growth inhibition: -34%
[9]; at 33.0 µM
  growth inhibition: -28%
[9]; at 100.0 µM
  growth inhibition: -21%
[10]; [17]
  growth inhibition: 24%
[10]; [18]
  growth inhibition: 44%
[10]; at 50.0 µM
  growth inhibition: 34.3%
[11]; at 1.2 µM
  growth inhibition: -54%
[11]; at 3.7 µM
  growth inhibition: -45%
[11]; at 11.0 µM
  growth inhibition: -38%
[11]; at 33.0 µM
  growth inhibition: -47%
[11]; at 100.0 µM
  growth inhibition: -44%
